Assay [1] in a line: qHTS assay to identify small molecule agonists of the peroxisome proliferator-activated receptor delta (PPARd) signaling pathway - cell viability counter screen (AID 743211). Also: nearly all actives have a fitted effect of over 55% in size. In short, it runs like this:
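Tox21 library compounds, delivered in DMSO, were incubated 17 h with PPARd-bla HEK293H cells; cytotoxicity was taken from CellTiter-Glo luminescence read 30 min after reagent addition.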
On the technique in general: qHTS replaces the single test concentration by a dilution series.

Assay [2] can be described thus: qHTS assay to identify small molecule antagonists of the peroxisome proliferator-activated receptor delta (PPARd) signaling pathway - cell viability counter screen (AID 743213). Also: nearly all actives have a fitted effect of over 50% in size. In short, it runs like this: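 PPARd-bla HEK293H cells (3000/well) got compound plus 300 nM L165041 agonist for 17 h at 37 C. Viability in the same wells came from CellTiter-Glo luminescence after 30 min at room temperature.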

In assay [3] the target is Bile acid receptor (Homo sapiens) (UniProt Q96RI1). The experiment in a line: qHTS assay to identify small molecule antagonists of the farnesoid-X-receptor (FXR) signaling pathway (AID 743217; active = well fitted inhibition curve with a large enough effect in the signal ratio in the repeat runs, not every such curve was filed as active; the % refers to the signal ratio). In short, it runs like this:
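Antagonist mode against 50 uM (final) chenodeoxycholic acid stimulation in FXR-bla HEK 293T cells, 16 h at 37 °C. Inhibition detected as reduced beta-lactamase activity via LiveBLAzer B/G FRET fluorescence after 2 h at room temperature.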

Assay [4] can be described thus: qHTS assay to identify small molecule agonists of the farnesoid-X-receptor (FXR) signaling pathway - cell viability counter screen (AID 743218). Also: nearly all actives have a fitted effect of over 45% in size. Also: potency is read from the fitted curve at half-maximal effect. In short, it runs like this:
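Cytotoxicity counter-screen run in parallel, same wells: FXR-UAS-bla HEK 293T cells dosed 16 h at 37 C, viability read by CellTiter-Glo luminescence after 30 min at room temperature.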

In assay [5] the target is Bile acid receptor (Homo sapiens) (UniProt Q96RI1). The experiment in a line: qHTS assay to identify small molecule agonists of the farnesoid-X-receptor (FXR) signaling pathway (AID 743220; active = well fitted activation curve with a large enough effect in the signal ratio in the repeat runs, not every such curve was filed as active; the % refers to the signal ratio). In short, it runs like this: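 Beta-lactamase reporter under UAS control in GeneBLAzer FXR HEK 293T cells (5000/well) measured with LiveBLAzer FRET substrate after 2 h at room temperature. Compound exposure lasted 16 h at 37C.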
Chain of Bile acid receptor (Homo sapiens) (Q96RI1 whole entry, looked up): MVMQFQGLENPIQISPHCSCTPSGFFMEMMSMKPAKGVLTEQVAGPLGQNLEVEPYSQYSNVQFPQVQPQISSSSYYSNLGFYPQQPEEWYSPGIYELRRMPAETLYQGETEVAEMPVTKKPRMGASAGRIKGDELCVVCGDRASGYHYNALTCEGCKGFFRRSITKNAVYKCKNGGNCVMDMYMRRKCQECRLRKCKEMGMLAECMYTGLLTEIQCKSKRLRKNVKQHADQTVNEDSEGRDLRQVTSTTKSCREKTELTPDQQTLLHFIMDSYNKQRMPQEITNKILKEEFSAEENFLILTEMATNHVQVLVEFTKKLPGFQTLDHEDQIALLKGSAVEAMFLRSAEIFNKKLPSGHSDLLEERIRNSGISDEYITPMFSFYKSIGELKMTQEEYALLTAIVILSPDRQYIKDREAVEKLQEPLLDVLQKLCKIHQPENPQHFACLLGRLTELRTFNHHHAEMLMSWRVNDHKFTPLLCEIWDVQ

Assay [6] in a line: qHTS assay to identify small molecule antagonists of the farnesoid-X-receptor (FXR) signaling pathway - cell viability counter screen (AID 743221; active = well fitted cell-killing curve with a large enough effect in the repeat runs, not every such curve was filed as active; also: nearly all actives have a fitted effect of over 50% in size; also: potency is read from the fitted curve at half-maximal effect). The method in brief:
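Cytotoxicity is taken from ATP luminescence (CellTiter-Glo, 30 min, room temperature) in FXR-bla HEK 293T cells previously incubated 16 h at 37 C with compound and chenodeoxycholic acid at 50 uM final.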

The target in assay [7] is Vitamin D3 receptor (Homo sapiens) (UniProt P11473). The assay can be described thus: qHTS assay to identify small molecule agonists of the vitamin D receptor (VDR) signaling pathway (AID 743222; calls by dose curve). The method in brief: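 Quantitative HTS agonist-mode screen: compounds in DMSO were pin-transferred onto VDR-bla cells and incubated 16 h at 37C, 5% CO2. Reporter activity was detected with LiveBLAzer B/G FRET substrate after 2 h at room temperature.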
Chain of Vitamin D3 receptor (Homo sapiens) (P11473 whole entry, looked up): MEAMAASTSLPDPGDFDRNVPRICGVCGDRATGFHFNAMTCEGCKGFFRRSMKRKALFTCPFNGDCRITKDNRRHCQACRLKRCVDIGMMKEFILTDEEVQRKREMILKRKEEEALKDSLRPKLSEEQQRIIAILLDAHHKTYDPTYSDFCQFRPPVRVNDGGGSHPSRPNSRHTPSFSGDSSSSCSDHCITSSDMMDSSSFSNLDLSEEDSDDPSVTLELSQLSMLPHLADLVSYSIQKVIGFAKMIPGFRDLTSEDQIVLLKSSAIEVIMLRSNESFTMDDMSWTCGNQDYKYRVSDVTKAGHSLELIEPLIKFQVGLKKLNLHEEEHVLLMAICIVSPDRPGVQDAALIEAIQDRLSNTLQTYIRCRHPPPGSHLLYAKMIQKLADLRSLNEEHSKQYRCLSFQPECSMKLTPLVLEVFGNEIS

Assay [8] has the same target. The assay can be described thus: qHTS assay to identify small molecule antagonists of the vitamin D receptor (VDR) signaling pathway (AID 743223; active = well fitted inhibition curve with a large enough effect in the signal ratio in the repeat runs, not every such curve was filed as active; the % refers to the signal ratio). The method in brief: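 Quantitative HTS in VDR-bla reporter cells stimulated with 1alpha,25-dihydroxyvitamin D3, 3 nM final. Compound exposure 16 h, 37C, 5% CO2. Read-out: beta-lactamase FRET substrate fluorescence, 2 h RT.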

The nature of assay [9]: qHTS assay to identify small molecule antagonists of the vitamin D receptor (VDR) signaling pathway - cell viability counter screen (AID 743225). Also: nearly all actives have a fitted effect of over 50% in size. In short, it runs like this:
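Same-well multiplex: following 16 h treatment of HEK 293T cells carrying a UAS-driven beta-lactamase reporter with compound and agonist (3 nM final), and a 2 h FRET substrate step, CellTiter-Glo was added and luminescence read after 30 min.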

Assay [10] is described as follows: qHTS assay to identify small molecule agonists of the NFkB signaling pathway (AID 1159509; active = well fitted curve in the direction sought with a large enough effect in the signal ratio in the repeat runs, not every such curve was filed as active; the % refers to the signal ratio; also: series mostly up to about 61 µM). The method in brief:
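NFkB-bla ME-180 cells carry a beta-lactamase reporter under an NF-kB response element. They were plated overnight, then exposed to compounds for 5 h at 37 C. Read-out is LiveBLAzer FRET after 1.5 hr at room temperature (405 nm excitation; 460/530 nm emission).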

Assay [11] in a line: qHTS assay to identify small molecule agonists of the NFkB signaling pathway - cell viability counter screen (AID 1159515; calls by dose curve; also: nearly all actives have a fitted effect of over 55% in size; also: potency is read from the fitted curve at half-maximal effect). The method in brief: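 Multiplexed viability readout: after the 5 hr compound exposure and 1.5 hr FRET substrate step, CellTiter-Glo reagent went into the same NFkB-bla ME-180 wells; ATP luminescence was measured after 30 min at room temperature.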
Assay [12] can be described thus: qHTS assay to identify small molecule agonists of the endoplasmic reticulum stress response signaling pathway (AID 1159516; active = well fitted activation curve with a large enough effect in the signal ratio in the repeat runs, not every such curve was filed as active; the % refers to the signal ratio). The method in brief:
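Tox21 10K library screened in quantitative HTS format on ESRE-bla HeLa cells, a beta-lactamase reporter under ER stress response element control; 5 hr treatment, FRET read.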

Assay [13] can be described thus: qHTS assay to identify small molecule antagonists of the retinoid-related orphan receptor gamma (ROR-gamma) signaling pathway - cell viability counter screen (AID 1159520). Also: nearly all actives have a fitted effect of over 50% in size. The method in brief:
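Tet-on ROR gamma CHO cells were given compounds for 2 hr, then doxycycline hyclate at 1 uM final, and incubated 16 hr at 37 C. Viability was measured as ATP content by CellTiter-Glo luminescence.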

Assay [14] is described as follows: qHTS assay to identify small molecule agonists of the AP-1 signaling pathway - cell viability counter screen (AID 1159525; calls by dose curve; also: nearly all actives have a fitted effect of over 55% in size). The method in brief:
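AP-1-bla ME-180 cells in Opti-MEM with 0.5% dialyzed FBS, compound exposure 5 h at 37 C in 15-point titration. Viability read in the same wells as ATP content by CellTiter-Glo luminescence, normalised to tetra-n-octylammonium bromide and DMSO controls.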

The nature of assay [15]: qHTS assay to identify small molecule agonists of the AP-1 signaling pathway (AID 1159526; calls by dose curve).
The target in assay [16] is Nuclear receptor ROR-gamma (Homo sapiens) (UniProt P51449). The assay can be described thus: qHTS assay to identify small molecule antagonists of the retinoid-related orphan receptor gamma (ROR-gamma) signaling pathway (AID 1159521; also: nearly all actives have a fitted effect of over 50% in size; also: potency is read from the fitted curve at half-maximal effect). In short, it runs like this: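 Inducible-expression reporter assay: doxycycline (1 uM final) switched on RORγ in CHO cells bearing a ROR response element-luciferase construct, with test compounds present from 2 h beforehand. Decreased luminescence after 16 h defined antagonist activity.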

The target of assay [17] is Peroxisome proliferator-activated receptor delta (Homo sapiens) (UniProt Q03181). The assay can be described thus: qHTS assay to identify small molecule agonists of the peroxisome proliferator-activated receptor delta (PPARd) signaling pathway (AID 743212; calls by dose curve). The method in brief: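 GeneBLAzer UAS-bla HEK293H cells carrying a PPARδ construct were exposed to compounds at 37 °C. Beta-lactamase activity was read by FRET fluorescence after 2 h at room temperature with LiveBLAzer B/G substrate.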
Chain of Peroxisome proliferator-activated receptor delta (Homo sapiens) (Q03181 whole entry, looked up): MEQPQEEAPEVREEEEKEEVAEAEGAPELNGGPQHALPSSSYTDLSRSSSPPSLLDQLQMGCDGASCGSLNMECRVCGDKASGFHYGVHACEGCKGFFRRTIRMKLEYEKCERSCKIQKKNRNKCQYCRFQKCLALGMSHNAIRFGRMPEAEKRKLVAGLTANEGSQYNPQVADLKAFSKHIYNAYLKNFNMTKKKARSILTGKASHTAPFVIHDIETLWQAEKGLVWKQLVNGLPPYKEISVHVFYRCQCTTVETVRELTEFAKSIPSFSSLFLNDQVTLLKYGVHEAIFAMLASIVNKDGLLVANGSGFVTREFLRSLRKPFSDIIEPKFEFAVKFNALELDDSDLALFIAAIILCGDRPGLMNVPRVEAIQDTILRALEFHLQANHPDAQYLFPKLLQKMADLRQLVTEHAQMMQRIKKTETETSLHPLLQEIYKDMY

Assay [18] shares this target. The experiment in a line: qHTS assay to identify small molecule antagonists of the peroxisome proliferator-activated receptor delta (PPARd) signaling pathway (AID 743215; active = well fitted inhibition curve with a large enough effect in the signal ratio in the repeat runs, not every such curve was filed as active; the % refers to the signal ratio;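 also: cells stimulated with agonist L165041 at 300 nM final during compound exposure; series mostly up to about 62 µM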). In short, it runs like this:
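Inhibition of L165041-driven (300 nM final) PPARd signaling is scored in HEK293H UAS-bla cells. Exposure lasts 17 h at 37 C; beta-lactamase activity is then read by FRET substrate fluorescence after 2 h at room temperature.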

The nature of assay [19]: qHTS assay to identify small molecule agonists of the vitamin D receptor (VDR) signaling pathway - cell viability counter screen (AID 743224). The method in brief: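 Viability is measured in the same wells as the VDR-bla reporter assay: after 16 h compound treatment and 2 h substrate loading, CellTiter-Glo is added and luminescence read 30 min later.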

The structures appear in SMILES notation. Records with an inconclusive call do not appear. Values without a mark were called inactive. Active and inactive are the calls of the source. Unless noted, calls follow the shape of the dose curve; as a rule, active = well fitted curve in the direction sought with a large enough effect in the repeat runs; inconclusive = weak or mixed curves; inactive = no such curve, though single readings can be large; an effect the other way counts as inactive or inconclusive.

With `CCN(CC)CCNC(=O)c1cc(Cl)c(N)cc1OC`, the Potency result in assay [1], in assay [2], in assay [4], in assay [5], in assay [6] and in [9] was “inactive” each time. For the same compound, the Potency result in assay [11], in [12], in assay [13] and in assay [14] was “inactive” each time. In addition, the compound was classed as inactive in assay [3], in assay [7], in assay [8], in assay [10] and in assay [15].

As for `CCCCCCCC(=O)Oc1c(Br)cc(C#N)cc1Br`, the Potency entry in assay [1], in assay [5], in assay [6], in assay [11], in [12] and in assay [14] was “inactive” each time. For the same compound, the result in assay [7], in assay [8], in [10] and in [15] was inactive. Also, the Potency in assay [16] was 48.4 µM (active).

As for `O=C(Nc1ccc(C(=O)O)c(O)c1)c1ccccc1`, the Potency entry in assay [1], in assay [18], in assay [4], in assay [6], in [19] and in assay [9] was “inactive” each time. In addition, the Potency result in assay [11], in assay [12], in [16] and in [14] was “inactive” in each case. For the same compound, the result in [17], in assay [7], in assay [8], in [10] and in assay [15] was inactive.

For `Cc1ccc(N(CCO)CCO)cc1`, the Potency result in assay [1], in assay [5], in assay [6], in assay [19], in assay [9] and in assay [11] was “inactive” each time. The Potency entry in assay [12], in assay [13] and in assay [14] was “inactive” throughout. Also, the compound was called inactive in assay [3], in assay [7], in assay [10] and in [15].

In the case of `CC(=O)NNC(C)=O`, the Potency entry in [1], in [2], in [18], in assay [4], in assay [5] and in [19] was “inactive” throughout. The Potency entry in assay [11], in [12], in [13] and in [14] was “inactive” throughout. Also, the outcome in assay [3], in [7], in [8], in [10] and in [15] was inactive.

For `Cc1c[nH]c2ccccc12`, the Potency entry in [1], in [2], in [18], in assay [4], in [6] and in assay [9] was “inactive” each time. The Potency entry in assay [11], in [12], in [16] and in assay [14] was “inactive” each time. The result in assay [17], in [10] and in assay [15] was inactive.

As for `COc1ccc(-c2cc(=S)ss2)cc1`, the Potency entry in [1], in assay [2], in [4], in [6], in assay [19] and in [11] was “inactive” throughout. In addition, the Potency entry in assay [12], in assay [13] and in assay [14] was “inactive” throughout. Moreover, the result in assay [8] and in [10] was inactive.

Take `CC(=O)Oc1cccc(O)c1`: the Potency result in assay [1], in assay [2], in assay [4], in assay [5], in assay [6] and in assay [19] was “inactive” each time. Besides, the Potency result in [11], in [12], in assay [16] and in assay [14] was “inactive” throughout. For the same compound, the compound was classed as inactive in assay [3], in assay [8], in assay [10] and in assay [15].

As for `CC1=C2[C@@H]([C@H](C)CC[C@H]2/C=C(\C)C(=O)O)[C@H](O)C1`, the Potency entry in assay [1], in assay [2], in [18], in assay [4], in assay [5] and in assay [6] was “inactive” in each case. The Potency result in assay [19], in assay [9], in assay [11], in assay [12], in [13] and in assay [14] was “inactive” in each case. Further, the compound was classed as inactive in assay [3], in assay [10] and in assay [15].

On to `Cc1c(C2(c3cc(Br)c(O)c(Br)c3C)OS(=O)(=O)c3ccccc32)cc(Br)c(O)c1Br`, for which the Potency entry in assay [2], in [5], in [19], in [9] and in assay [12] was “inactive” throughout. Besides, the call in assay [3], in [8], in [10] and in assay [15] was inactive. Moreover, the Potency in assay [4] is 16.9 µM (active); in assay [6], 16.9 µM (active); in [11] it was 37.7 µM (active); in [16] it was 5.93 µM (active).

(Values after PubChem BioAssay (Tox21).)
